Source: PubChem (National Center for Advancing Translational Sciences (NCATS))
A selection: hits, their analogues and other compounds. The true share with any hit is near 12%.
BAZ2B inh = inhibitors of human BAZ2B bromodomain; 4.4% of 360,000 active; AlphaScreen BAZ2B-H3K14Ac peptide displacement; AID 504333; Potency, µM (titrated, usually from 114 µM), inactives show at the top dose activity change, negative = inhibition, actives largely listed as inhibitors; note: % is set by controls: 0 for no effect and ±100 for the full control effect; nearly all actives have a fitted effect of over 60% in size
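AlphaScreen displacement: compounds (up to 110uM) incubated 30 min at room temperature with a preformed 50 nM BAZ2B/50 nM biotinylated H3K14Ac peptide complex in PBS pH 7.4 with Tween-20. Donor and acceptor beads at 10 ug/mL final added, 20 min light-protected before reading.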
HP1b binding inh = inhibitors of HP1-beta chromodomain binding to methylated histone tails; P83916; Potency, µM (titrated, usually from 114 µM), for inactives: at the top dose activity change, negative = inhibition, hits mostly inhibitors; AlphaScreen HP1-beta / biotin-H3K9me3 peptide binding; AID 540317; 0.56% of 390,000 active; note: nearly all actives have a fitted effect of over 70% in size
Target sequence (P83916 whole entry, looked up): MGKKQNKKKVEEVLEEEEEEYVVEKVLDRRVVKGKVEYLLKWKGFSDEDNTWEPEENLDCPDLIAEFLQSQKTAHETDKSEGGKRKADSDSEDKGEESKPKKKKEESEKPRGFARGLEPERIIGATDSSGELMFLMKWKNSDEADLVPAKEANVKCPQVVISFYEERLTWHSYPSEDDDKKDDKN
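AlphaScreen: HP1-beta (50 nM) preformed 30 min with biotin-H3(1-18)K9me3 peptide (50 nM) in PBS pH 7.4, 0.01% Tween-20. Compound added for 30 min at RT, then streptavidin donor/nickel chelate acceptor beads (10 ug/mL) for 30 min.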
L3MBTL1 block = inhibitors of human L3MBTL1. Potency, µM (highest dose often 57.1 µM), for inactives: at the top dose activity, negative = inhibition, most hits filed as inhibitors. AlphaScreen L3MBTL1–H3K9me1 peptide binding. 0.66% of 230,000 active; note: % is set by controls: 0 for no effect and ±100 for the full control effect; nearly all actives have a fitted effect of over 60% in size
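AlphaScreen assay: L3MBTL1 (50 nM final) was preincubated 30 min at room temperature with biotinylated H3(1-15)K9me1 peptide (75 nM final), then 30 min with library compounds; streptavidin donor and nickel chelate acceptor beads (10 ug/mL final) added, 30 min dark.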
G9a inh = inhibitors of human histone lysine methyltransferase G9a. 8.8% of 350,000 active. Potency, µM (highest dose often 102 µM), without a hit: at the highest dose activity, negative = inhibition, actives largely listed as inhibitors. G9a H3K9 monomethylation, AlphaScreen, 2 h; note: % is set by controls: 0 for no effect and ±100 for the full control effect; nearly all actives have a fitted effect of over 75% in size
Target sequence (Q96KQ7 913-1193 limits assumed): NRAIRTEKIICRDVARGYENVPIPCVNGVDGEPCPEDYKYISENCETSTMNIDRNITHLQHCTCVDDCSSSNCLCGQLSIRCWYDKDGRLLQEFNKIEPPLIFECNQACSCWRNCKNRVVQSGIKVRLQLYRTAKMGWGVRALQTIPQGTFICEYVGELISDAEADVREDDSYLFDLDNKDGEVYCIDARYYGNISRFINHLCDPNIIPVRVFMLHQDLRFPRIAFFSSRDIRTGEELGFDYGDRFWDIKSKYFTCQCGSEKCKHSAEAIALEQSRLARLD
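Step 1: enzyme (final 20 nM) with compound, 15 min RT. Step 2: substrate peptide 500 nM and SAM 20 uM, 2 h RT. Step 3: anti-H3K9me1 antibody and AlphaScreen beads, 10 min, then plate read.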
JMJD2A Tudor = JMJD2A Tudor domain (human) inhibition; O75164; AlphaScreen JMJD2A-Tudor / H3K4me3 peptide binding; Potency, µM (doses to about 114 µM), inactives show at the highest dose activity change, negative = inhibition, most hits filed as inhibitors; 4.4% of 390,000 active; AID 504339; note: % is set by controls: 0 for no effect and ±100 for the full control effect; nearly all actives have a fitted effect of over 50% in size
Sfp PPTase inh = inhibitors of Bacillus subtilis Sfp phosphopantetheinyl transferase; Q9F4F7; Biochemical Sfp PPTase activity, qHTS; Potency, µM, without a hit: largest response in the series, negative = inhibition, actives largely listed as inhibitors; 3.5% of 310,000 active; AID 1490;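 note: the enzyme is Sfp with the accession as filed and its product quenches rhodamine fluorescence; 0% = enzyme reaction without inhibitor and -100% = no enzyme wells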
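Fluorescence-quenching assay with 15 nM Sfp, 5 uM rhodamine-CoA and 12.5 uM BHQ-2-labelled ybbR peptide in pH 7.6 Hepes/MgCl2 buffer. Enzyme was pre-incubated with compound for 15 min at room temperature. Rate was taken from the 30-min fluorescence change (525/598 nm).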
* marks the source's active call; other numbers are inactive results; ? = inconclusive; . = not tested or not shown; [ ] = remark or other dose. Calls come from the whole dose curve; as a rule, active = well fitted curve in the direction sought with a large enough effect; inconclusive = small, poorly fitted or top-dose-only effect, or another doubt; inactive = no such curve, though single readings can be large; an effect the other way counts as inactive or inconclusive. Potency is the fitted concentration of half-maximal effect.

SMILES | BAZ2B inh | HP1b binding inh | L3MBTL1 block | G9a inh | JMJD2A Tudor | Sfp PPTase inh
Cc1cc2ccccc2n1-c1ccc(C(=O)N2CCC(C(=O)NCc3ccc(Cl)cc3)CC2)s1 | -22% | 10% | . | -7%[59 µM] | -20% | .
Cc1cc(CNC(=O)c2cccc([N+](=O)[O-])c2C)c2ccccc2n1 | -18% | 32% | 8% | -33% | -5% | 17%
C=CC[C@@H](Cc1ccc(F)cc1)C(=O)OC[C@@H]1CCCN1C(=O)[C@H](CC=C)CC(=O)N(CCO)Cc1ccccc1 | . | 36% | -7% | . | -18% | .
CC1CC(C)CN(C(=O)CCc2nnc3ccc(N4CCCCC4)nn23)C1 (stereo not drawn) | -22% | 11% | . | 79µM* | 40µM* | 7%
CCOC(=O)c1c(C)sc(-c2c(-c3cccc(Cl)c3)[nH]c3c2c(=O)n(C)c(=O)n3C)c1O | ? | 23% | . | ? | ? | .
CCC(NC(=O)c1ccc2nc(Cc3ccc(OC)cc3)oc2c1)c1ccncc1 (stereo not drawn) | -18% | 60% | . | 11% | 1% | 23%
CC1CCCN(C(=O)c2ccc(-c3ccccc3Cl)o2)C1 (stereo not drawn) | ? | -5% | 11% | 45µM* | 46% | .
Cc1cc2c(s1)c1cnn(Cc3c(C)cc(F)cc3C)c(=O)c1n2C | . | . | . | . | -16% | .
CCN1CCN(Cc2oc(CO)cc(=O)c2O)CC1 | 50µM* | 13% | . | 1.8µM* | 13µM* | -7%
CC(C)(C)NC(=S)NCCc1ccccc1 | 10% | 56% | 4% | 45µM* | 2%[57.1 µM] | -13%
COC(=O)c1nc(N)sc1-c1ccc(Cl)cc1 | -24% | 23% | ? | 45µM* | -9% | 11%
C=CC(C)(O)CC1[C@@]2(C)CCCC(C)(C)C2CC[C@]1(C)O (stereo partly drawn) | . | . | . | . | . | 18%
Cc1cccc(-c2noc(CCC(=O)N3CCN(c4cc(C)ccc4C)CC3)n2)c1 | . | 89% | 15% | . | 6% | .
O=C(Nc1nc(-c2ccccn2)cs1)C12CC3CC(CC(O)(C3)C1)C2 | 14µM* | ? | ? | 28µM* | -5%[11.4 µM] | 40µM*
CCOc1ccc(NC(=S)NC(=O)c2c(Br)cnn2C)c([N+](=O)[O-])c1 | ? | ? | -18% | 28µM* | ? | -6%
NC(=O)CC(NC(=O)Cc1ccc(Br)cc1)c1ccc(NCc2ccccn2)c([N+](=O)[O-])c1 (stereo not drawn) | 79µM* | 1% | . | -108%[59 µM] | ? | -23%
COc1ccccc1NS(=O)(=O)c1cc(C(=O)NCC(c2ccc(F)cc2)N2CCOCC2)ccc1C (stereo not drawn) | -9% | 17% | 1% | -24% | -11% | .
CS(=O)(=O)Nc1cccc(-c2ccc3ncnc(Nc4ccccc4)c3c2)c1 | . | . | . | -28%[0.501 µM] | . | 18%
Cc1ccc(NC(=O)CCC(=O)NNS(=O)(=O)c2ccccc2)cc1C | -2% | ? | -1% | -1%[59 µM] | ? | 2%
O=c1oc(-c2ccco2)nc2ccccc12 | -9% | 39% | -6% | ? | -3% | -8%
CN1C(=O)c2ccc(NC(=S)NC(=O)C(C)(C)C)cc2C1=O | 8% | 4% | -2% | 45µM* | -20% | 35µM*
O=[N+]([O-])c1ccc(O)c(/C=N/NC(=S)Nc2ccc(Cl)cc2Cl)c1 | 32µM* | -13% | . | . | 79µM* | -20%
COc1ccc(C(C[N+](=O)[O-])c2c(C)[nH]c3ccccc23)cc1OC (stereo not drawn) | ? | -29% | -8% | 9%[59 µM] | ? | -7%
S=c1nc(-c2cccc(Cl)c2)[nH][nH]1 | -20% | 12% | . | 1.6µM* | 2.5µM* | ?
Nc1sc(-c2ccccc2)cc1C(=O)N/N=C/c1ccc(Cl)cc1 | -21% | 15% | -14% | -10%[59 µM] | -28% | -13%
